# Assay results reported in PubChem BioAssay (NCATS).
# Records with an inconclusive call do not appear. Where a call stands in place of a potency, no number is given. More than one record can exist for a structure, and the calls need not agree. Activity calls are given as the source filed them. Unless noted, calls follow the shape of the dose curve; as a rule, active = well fitted curve in the direction sought with a large enough effect; inconclusive = small, poorly fitted or top-dose-only effect, or another doubt; inactive = no such curve, though single readings can be large; an effect the other way counts as inactive or inconclusive.
# What was measured:
# [1] = qHTS Screen of the MIPE 4.0 Collection Against Ewings Sarcoma (TC32) (AID 1259256); also: nearly all actives have a fitted effect of over 45% in size; also: potency is read from the fitted curve at half-maximal effect
# In short: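 After a 4 h attachment period in RPMI/5% FBS, cells were pin-dosed with test compounds; DMSO served as negative and 9.2 uM bortezomib (final) as positive control. Luminescent CellTiter-Glo signal at 48 h defined viability.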
# [2] = Identifying Small Molecule Inhibitors of Pancreatic Cancer Stem Cells (A2780, Spheroid) (AID 1259357); settings: Potency: A2780 spheroid viability;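 also: spheroids pre-formed over 14 days in stem cell medium on hydrogel; compound exposure lasted 48 h before the ATP luminescence read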
# In short: (§1)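 Adherent (2D) versus sphere (3D) formats; spheres generated 14 d in SCM beforehand. Compound transferred by pin tool after 4 h, 48 h incubation, CellTiter-Glo endpoint.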
# [3] = Identifying Small Molecule Inhibitors of Pancreatic Cancer Stem Cells (SN12C, Adherent) (AID 1259358);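 also: cell survival measured after 48 h of compound exposure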; also: potency is read from the fitted curve at half-maximal effect
# In short: as §1
# [4] = Identifying Small Molecule Inhibitors of Pancreatic Cancer Stem Cells (SN12C, Spheroid) (AID 1259360); settings: Potency: SN12C spheroid viability
# In short: as §1
# [5] = Identifying Small Molecule Inhibitors of Pancreatic Cancer Stem Cells (A278, Adherent) (AID 1259361);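 also: viability read after 48 h compound exposure; nearly all actives have a fitted effect of over 35% in size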
# In short: as §1
# [6] = Identifying Small Molecule Inhibitors of Pancreatic Cancer Stem Cells (Panc1, Adherent) (AID 1259362); settings: Potency: viability; also: potency is read from the fitted curve at half-maximal effect
# In short: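 Endpoint: ATP-based luminescence, 48 h drug exposure. Bortezomib at 9.2 uM final as full-kill control; DMSO vehicle as negative control; activity normalized between vehicle and cell-free wells.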
# [7] = P-glycoprotein substrates identified in KB-8-5-11 adenocarcinoma cell line, qHTS therapeutic library screen (AID 1346987); also: nearly all actives have a fitted effect of over 65% in size; also: potency is read from the fitted curve at half-maximal effect
# In short: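 Luminescence from CellTiter-Glo, read 5 min after addition, quantified survival of KB-8-5-11 (P-gp-overexpressing) cells exposed to compounds for 72 h. AC50 was derived from concentration-response curves.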
# [8] = qHTS for Inhibitors of the Functional Ribonucleoprotein Complex (vRNP) of Lassa (LASV) Arenavirus: LASV Primary Screen - GLuc reporter signal (AID 1347082; calls by dose curve; tested in HEK293 reporter line; also: nearly all actives have a fitted effect of over 60% in size; also: potency is read from the fitted curve at half-maximal effect)
# [9] = P-glycoprotein substrates identified in KB-3-1 adenocarcinoma cell line, qHTS therapeutic library screen (AID 1346986); also: nearly all actives have a fitted effect of over 60% in size
# In short: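 Viability read by CellTiter-Glo after 72 h compound exposure in dose-response of KB-3-1 and KB-8-5-11 (P-gp-high) cells. Hits needed AC50 < 10 uM, >50% maximum response and curve class -1.1 to -2.4. Cherry-picks retested ± tariquidar, including pcDNA/MDR-19 HEK-293 pair.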
# [10] = NS1 protein of Zika virus - qHTS assay to identify small molecule inhibitors in human HEK 293 cells (AID 1347053); also: nearly all actives have a fitted effect of over 55% in size; also: potency is read from the fitted curve at half-maximal effect
# In short: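 Readout was TR-FRET using paired anti-NS1 antibodies after 24 h infection of HEK 293 cells with ZIKV MR766 (MOI = 0.5). Compound preceded virus by 1 h; reduced signal reflects lower NS1 expression.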
# [11] = Natriuretic polypeptide receptor (hNpr1) antagonism - Pilot counterscreen GloSensor control cell line (AID 1347045; calls by dose curve; also: potency is read from the fitted curve at half-maximal effect)
# In short: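 Cells were first seeded and incubated overnight at 37C, then loaded with 2% GloSensor substrate for 2 h. Compounds were added for 30 min at room temperature, followed by a baseline read, 50 uM SNP and a final read after 20 min.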
# [12] = target: Atrial natriuretic peptide receptor 1 (Homo sapiens) (UniProt P16066); assay: Natriuretic polypeptide receptor (hNpr1) antagonism - Pilot screen (AID 1347049; calls by dose curve;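 also: HEK293 cells with hNpr1 and GloSensor cGMP luciferase stimulated by 0.1 nM hNppA; agonist-evoked cGMP luminescence read 20 min after hNppA addition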; also: potency is read from the fitted curve at half-maximal effect)
# Chain of Atrial natriuretic peptide receptor 1 (Homo sapiens) (P16066 whole entry, looked up): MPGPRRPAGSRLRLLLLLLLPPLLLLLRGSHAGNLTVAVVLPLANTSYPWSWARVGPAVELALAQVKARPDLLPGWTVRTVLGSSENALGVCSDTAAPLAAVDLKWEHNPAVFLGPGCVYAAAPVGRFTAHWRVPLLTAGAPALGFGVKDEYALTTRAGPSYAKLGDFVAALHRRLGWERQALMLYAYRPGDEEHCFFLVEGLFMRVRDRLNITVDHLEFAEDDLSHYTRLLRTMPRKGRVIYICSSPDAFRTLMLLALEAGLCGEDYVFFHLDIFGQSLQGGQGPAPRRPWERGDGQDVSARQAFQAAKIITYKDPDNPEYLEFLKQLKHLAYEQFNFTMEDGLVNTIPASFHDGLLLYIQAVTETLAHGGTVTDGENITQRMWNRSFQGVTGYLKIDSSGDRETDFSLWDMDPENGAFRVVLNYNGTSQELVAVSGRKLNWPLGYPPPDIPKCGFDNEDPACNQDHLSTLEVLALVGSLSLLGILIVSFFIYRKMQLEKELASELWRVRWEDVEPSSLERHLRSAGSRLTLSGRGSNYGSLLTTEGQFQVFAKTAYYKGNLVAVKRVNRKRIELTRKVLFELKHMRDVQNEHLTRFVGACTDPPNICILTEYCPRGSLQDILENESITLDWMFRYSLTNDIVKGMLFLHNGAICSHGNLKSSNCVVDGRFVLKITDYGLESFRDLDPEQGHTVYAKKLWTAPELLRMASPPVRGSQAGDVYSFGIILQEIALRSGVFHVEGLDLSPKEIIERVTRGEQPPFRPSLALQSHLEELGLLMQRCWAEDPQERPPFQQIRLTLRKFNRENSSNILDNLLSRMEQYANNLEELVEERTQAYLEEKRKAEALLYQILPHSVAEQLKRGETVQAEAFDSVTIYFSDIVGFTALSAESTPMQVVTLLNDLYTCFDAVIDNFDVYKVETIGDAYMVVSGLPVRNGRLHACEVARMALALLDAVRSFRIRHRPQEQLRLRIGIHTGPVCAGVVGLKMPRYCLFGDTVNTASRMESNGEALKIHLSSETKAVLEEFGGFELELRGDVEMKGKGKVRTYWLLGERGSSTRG
# In short: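 Receptor antagonism read as cGMP-dependent luminescence in hNpr1/pGS-40F HEK293 cells: pre-read after 30 min compound exposure, post-read 20 min after hNppA agonist at 0.1 nM final, all at room temperature, protected from light; A-71915 titration as control.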
# [13] = target: Atrial natriuretic peptide receptor 2 (Homo sapiens) (UniProt P20594); assay: Natriuretic polypeptide receptor (hNpr2) antagonism - Pilot subtype selectivity assay (AID 1347050; calls by dose curve; also: potency is read from the fitted curve at half-maximal effect)
# Chain of Atrial natriuretic peptide receptor 2 (Homo sapiens) (P20594 whole entry, looked up): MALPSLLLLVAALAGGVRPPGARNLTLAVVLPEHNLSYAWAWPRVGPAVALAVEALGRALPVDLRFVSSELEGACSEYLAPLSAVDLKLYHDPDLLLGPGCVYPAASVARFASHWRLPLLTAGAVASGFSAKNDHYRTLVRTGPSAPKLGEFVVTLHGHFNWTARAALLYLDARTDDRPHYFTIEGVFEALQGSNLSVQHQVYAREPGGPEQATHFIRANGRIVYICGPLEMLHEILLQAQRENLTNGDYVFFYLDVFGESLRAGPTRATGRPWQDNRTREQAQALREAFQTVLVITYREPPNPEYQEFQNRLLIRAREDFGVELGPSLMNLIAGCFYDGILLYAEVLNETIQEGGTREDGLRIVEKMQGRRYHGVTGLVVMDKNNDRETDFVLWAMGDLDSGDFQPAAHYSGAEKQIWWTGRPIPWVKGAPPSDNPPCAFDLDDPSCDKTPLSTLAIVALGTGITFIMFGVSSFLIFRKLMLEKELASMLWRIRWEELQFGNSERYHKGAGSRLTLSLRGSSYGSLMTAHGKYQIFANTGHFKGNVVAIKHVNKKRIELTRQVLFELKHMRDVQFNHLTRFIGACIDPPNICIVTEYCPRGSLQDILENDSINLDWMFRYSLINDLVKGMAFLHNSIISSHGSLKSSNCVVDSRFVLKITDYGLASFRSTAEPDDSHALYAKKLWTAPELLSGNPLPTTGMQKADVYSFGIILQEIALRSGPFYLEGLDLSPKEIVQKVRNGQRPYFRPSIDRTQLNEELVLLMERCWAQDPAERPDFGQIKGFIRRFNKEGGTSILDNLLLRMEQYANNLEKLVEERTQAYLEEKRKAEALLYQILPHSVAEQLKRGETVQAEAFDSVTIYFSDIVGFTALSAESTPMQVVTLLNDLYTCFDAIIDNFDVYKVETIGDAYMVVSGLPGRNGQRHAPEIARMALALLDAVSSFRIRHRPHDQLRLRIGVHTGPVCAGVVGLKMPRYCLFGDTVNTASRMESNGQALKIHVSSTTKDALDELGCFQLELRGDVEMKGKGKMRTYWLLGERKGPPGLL
# In short: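 Antagonist mode: compounds (LOPAC1280, seven 1:5 dilutions) added 30 min before 1 nM hNppC stimulation of hNpr2-HEK293 cGMP-sensor cells; luminescence read before and 20 min after agonist at ambient temperature.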
# [14] = target: T1, Tyrosine-protein phosphatase non-receptor type substrate 1 (Homo sapiens) + Leukocyte surface antigen CD47 (Homo sapiens) (UniProt P78324+Q08722); assay: CD47-SIRPalpha protein protein interaction - LANCE assay qHTS validation (AID 1347057; active = well fitted curve in the direction sought with a large enough effect in the signal ratio, with a control signal flat, not every such curve was filed as active; the % refers to the signal ratio; also: series mostly up to about 38 µM)
# T1 sequence (P78324 whole entry, looked up, the tested form may be a part): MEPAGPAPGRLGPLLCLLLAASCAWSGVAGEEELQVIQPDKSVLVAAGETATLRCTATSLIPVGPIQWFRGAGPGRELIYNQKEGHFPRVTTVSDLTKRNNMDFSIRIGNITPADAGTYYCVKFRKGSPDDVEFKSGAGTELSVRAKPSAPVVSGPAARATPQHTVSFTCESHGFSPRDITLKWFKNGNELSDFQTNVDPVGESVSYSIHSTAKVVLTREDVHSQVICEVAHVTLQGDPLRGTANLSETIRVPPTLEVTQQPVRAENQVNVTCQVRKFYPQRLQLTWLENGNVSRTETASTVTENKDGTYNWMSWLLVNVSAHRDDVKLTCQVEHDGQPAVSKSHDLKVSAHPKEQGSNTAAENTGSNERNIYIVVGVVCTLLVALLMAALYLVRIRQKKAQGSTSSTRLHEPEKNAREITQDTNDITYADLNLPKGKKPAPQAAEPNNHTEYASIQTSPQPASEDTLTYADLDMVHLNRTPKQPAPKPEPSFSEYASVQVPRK
# T1 sequence (Q08722 whole entry, looked up, the tested form may be a part): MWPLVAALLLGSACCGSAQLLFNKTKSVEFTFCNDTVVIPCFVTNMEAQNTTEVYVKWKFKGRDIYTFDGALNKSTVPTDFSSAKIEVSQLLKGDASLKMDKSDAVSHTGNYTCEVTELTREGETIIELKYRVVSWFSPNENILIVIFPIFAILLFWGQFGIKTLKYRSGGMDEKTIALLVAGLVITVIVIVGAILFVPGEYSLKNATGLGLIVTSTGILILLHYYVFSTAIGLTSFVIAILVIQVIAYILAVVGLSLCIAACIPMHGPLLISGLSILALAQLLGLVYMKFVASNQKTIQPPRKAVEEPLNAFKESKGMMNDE
# In short: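 Inhibition of soluble CD47/SIRPalpha ectodomain association by titrated compounds, measured as 665/615 nm time-resolved FRET ratio after sequential 30 min room-temperature incubations.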
# [15] = target: T1, Tyrosine-protein phosphatase non-receptor type substrate 1 (Homo sapiens) + Leukocyte surface antigen CD47 (Homo sapiens); assay: CD47-SIRPalpha protein protein interaction - Alpha assay qHTS validation (AID 1347059);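 also: bead proximity luminescence from CD47 binding SIRPalpha after compound preincubation with SIRPalpha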
# In short: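 AlphaScreen signal between CD47-His (12.5 nM) and biotin-SIRPalpha (25 nM) soluble extracellular domains, bead-captured via Ni-NTA and streptavidin. Compounds, in 7-point titrations, met SIRPalpha 30 min before CD47; PBS pH 7.4 with 0.05% IGEPAL.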
# [16] = target: Parathyroid hormone/parathyroid hormone-related peptide receptor (Homo sapiens) (UniProt Q03431); assay: qHTS for PTHR1 Agonists: Optimization Screen against the NCGC LOPAC library (AID 1347079);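 also: GloSensor cAMP luminescence in HEK-293 GP2 cells expressing human PTHR1 with IBMX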
# Chain of Parathyroid hormone/parathyroid hormone-related peptide receptor (Homo sapiens) (Q03431 whole entry, looked up): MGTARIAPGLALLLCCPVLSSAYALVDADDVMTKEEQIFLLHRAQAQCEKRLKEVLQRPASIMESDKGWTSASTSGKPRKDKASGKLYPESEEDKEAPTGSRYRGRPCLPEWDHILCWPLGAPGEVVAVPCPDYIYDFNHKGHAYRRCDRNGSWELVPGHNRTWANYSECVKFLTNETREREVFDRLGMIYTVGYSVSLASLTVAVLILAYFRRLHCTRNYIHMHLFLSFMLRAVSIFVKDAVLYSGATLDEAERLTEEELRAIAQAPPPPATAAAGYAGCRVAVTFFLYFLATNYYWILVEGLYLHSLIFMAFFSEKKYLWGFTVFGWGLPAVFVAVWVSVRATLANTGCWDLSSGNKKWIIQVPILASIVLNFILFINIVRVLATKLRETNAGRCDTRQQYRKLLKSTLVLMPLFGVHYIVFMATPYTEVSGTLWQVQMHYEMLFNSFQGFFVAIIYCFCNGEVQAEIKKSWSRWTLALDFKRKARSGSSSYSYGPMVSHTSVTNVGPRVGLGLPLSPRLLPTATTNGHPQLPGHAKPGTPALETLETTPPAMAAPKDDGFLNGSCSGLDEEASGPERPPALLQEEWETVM
# In short: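 HEK-293 GP2 cells, PTHR1 + GloSensor cAMP; 3000 cells/well, o/n. Luciferin + IBMX 0.5mM each (stock), 1 hr 37C. Cpd titration, 1 hr 37C. Lum after 15 min RT. Ctrl M-PTH(1-15) top 10uM.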
smiles,measurement,setting,value
CC(=O)Nc1ccc(OC[C@](C)(O)C(=O)Nc2ccc([N+](=O)[O-])c(C(F)(F)F)c2)cc1,Potency,[1],inactive
same,Potency,[2],inactive
same,Potency,[3],inactive
same,Potency,[4],inactive
same,IC50 (viability decrease),[5],inactive
same,Potency,[6],inactive
same,Potency,[7],inactive
same,Potency,[8],inactive
CCNC(=O)CC1N=C(c2ccc(Cl)cc2)c2cc(OC)ccc2-n2c(C)nnc21 (centres undefined),Potency,[1],16.6 µM (active)
same,Potency,[9],inactive
same,Potency,[7],inactive
same,Potency,[10],inactive
Cc1c(C(=O)Nc2cccc(C(F)(F)F)c2)cc(-c2ccccc2)n1CCCN1CCOCC1,Potency,[1],8.33 µM (active)
CCN1C[C@]2(OC(=O)c3ccccc3NC(C)=O)CC[C@H](OC)[C@@]34[C@H]5CC6[C@@H](OC)C[C@](O)(C(C[C@@H]23)[C@@H]14)[C@@]5(O)[C@@H]6OC,Potency,[1],inactive
same,Potency,[9],inactive
same,Potency,[7],inactive
same,Potency,[10],inactive
same,Potency,[8],inactive
CC[C@@]1(O)C(=O)OCc2c1cc1n(c2=O)Cc2cc3ccccc3nc2-1,Potency,[1],0.0037 µM (active)
same,Potency,[7],0.332 µM (active)
same,Potency,[11],inactive
same,Potency,[12],inactive
same,Potency,[13],inactive
same,Potency,[10],11.8 nM (active) and inactive
same,outcome,[14],inactive
same,Potency,[15],inactive
same,outcome,[16],inactive
same,Potency,[8],inactive
c1ccc2c(CN3CCNCC3)cccc2c1,Potency,[1],inactive
same,Potency,[9],inactive
same,Potency,[7],inactive
same,Potency,[10],inactive
same,Potency,[8],inactive
Cc1ccccc1-n1c(Cn2cnc3c(N)ncnc32)nc2cccc(C)c2c1=O,Potency,[1],0.833 µM (active)
same,Potency,[3],18.7 µM (active)
same,IC50 (viability decrease),[5],18.7 µM (active)
same,Potency,[6],inactive
same,Potency,[7],0.59 µM (active)
same,Potency,[8],8.63 µM (active)
COc1ccc2c(c[n+](C)c3c4cc5c(cc4ccc23)OCO5)c1OC,Potency,[1],8.33 µM (active)
same,Potency,[3],20.9 µM (active)
same,IC50 (viability decrease),[5],16.6 µM (active)
same,Potency,[6],6.62 µM (active)
same,Potency,[11],13.1 µM (active)
same,Potency,[12],16.9 µM (active)
same,Potency,[13],14.7 µM (active)
same,outcome,[14],inactive
same,Potency,[15],inactive
same,outcome,[16],inactive
CC1=NN=C(c2ccc(N)cc2)c2cc3c(cc2C1)OCO3,Potency,[1],inactive
same,Potency,[9],inactive
same,Potency,[7],inactive
same,Potency,[11],inactive
same,Potency,[12],inactive
same,Potency,[13],inactive
same,Potency,[10],inactive
same,outcome,[14],inactive
same,Potency,[15],inactive
same,outcome,[16],inactive
same,Potency,[8],inactive
CC(C)(O)C(=O)Nc1ccc([N+](=O)[O-])c(C(F)(F)F)c1,Potency,[1],23.5 µM (active)
same,Potency,[7],inactive
CC(C)N(CCNC(=O)CN1CCCC1=O)C(C)C,Potency,[1],inactive
same,Potency,[9],inactive
same,Potency,[7],inactive
same,Potency,[10],inactive
same,Potency,[8],inactive
Cc1nc(-c2ccc(-c3ccc(C(=O)N4CCc5cc6c(cc54)C4(CCN(C)CC4)CO6)cc3)c(C)c2)no1,Potency,[1],inactive
same,Potency,[3],inactive
same,Potency,[6],16.6 µM (active)
same,Potency,[7],inactive
same,Potency,[10],inactive
same,Potency,[8],inactive
CC(C)(C)[C@]1(O)C[C@@H]2OC(=O)C[C@@]23C(=O)O[C@@H]2OC(=O)[C@H](O)C213 (some centres undefined),Potency,[1],inactive
same,Potency,[9],inactive
same,Potency,[7],inactive
same,Potency,[10],inactive
same,Potency,[8],inactive
CN1CCN(c2ccc([N+](=O)[O-])c3no[n+]([O-])c23)CC1,Potency,[1],18.7 µM (active)
same,Potency,[9],inactive
same,Potency,[7],inactive
same,Potency,[10],inactive
same,Potency,[8],inactive
N=c1c2c(-c3ccccc3)c(-c3ccccc3)n(Cc3ccccc3)c2ncn1C1CCC(O)CC1 (centres undefined),Potency,[1],0.662 µM (active)
same,Potency,[7],0.935 µM (active)
CC[C@@H]1[C@@H](C)O[C@@](O)([C@@H](C)[C@H](O)[C@H](C)[C@H]2OC(=O)C=CC=C[C@@H](C)[C@@H]([C@@H](C)[C@@H](O)[C@H](C)[C@@]3(O)C[C@H](O[C@H]4C[C@H](O)[C@H](O)[C@H](C)O4)[C@H](CC)[C@@H](C)O3)OC(=O)C=CC=C[C@@H]2C)C[C@H]1O[C@H]1C[C@H](O)[C@H](O)[C@H](C)O1,Potency,[1],0.662 µM (active)
same,Potency,[7],3.32 µM (active)
same,Potency,[10],1050 nM (active)
Cc1c(C(=O)c2cccc3ccccc23)c2cccc3c2n1[C@H](CN1CCOCC1)CO3,Potency,[1],26.4 µM (active)
same,Potency,[7],7.43 µM (active)
same,Potency,[12],inactive
same,Potency,[13],inactive
same,outcome,[16],inactive
CC(C)[C@H]1C(=O)N[C@H](CO)Cc2c[nH]c3cccc(c23)N1C,Potency,[1],0.166 µM (active)
same,Potency,[7],inactive
same,Potency,[10],inactive
same,Potency,[8],inactive
O=S(=O)(CC1CS1)c1ccc(Oc2ccccc2)cc1 (centres undefined),Potency,[1],16.6 µM (active)
same,Potency,[7],inactive
same,Potency,[10],inactive
same,Potency,[8],inactive
C[C@]12Cc3cn[nH]c3C[C@@H]1CC[C@@H]1[C@H]2CC[C@@]2(C)[C@H]1CC[C@]2(C)O,Potency,[1],3.32 µM (active)
same,Potency,[7],inactive
same,Potency,[10],inactive
same,Potency,[8],inactive
C[C@@]12OC(=O)[C@]1([C@@H](O)[C@@H]1C=CCCC1)NC(=O)[C@H]2CCCl,Potency,[1],0.0418 µM (active)
same,Potency,[7],0.148 µM (active)
same,Potency,[10],833 nM (active)
same,Potency,[8],34.3 µM (active)
CCOC(=O)Nc1ccc(NCc2ccc(F)cc2)cc1N,Potency,[1],20.9 µM (active)
same,Potency,[7],inactive
same,Potency,[10],inactive
CC=C(C)C(=O)N[C@@H](c1ccccc1)[C@@H](O)C(=O)O[C@H]1C[C@@]2(O)[C@@H](OC(=O)c3ccccc3)[C@@H]3[C@]4(OC(C)=O)CO[C@@H]4C[C@H](O)[C@@]3(C)C(=O)[C@H](OC(C)=O)C(=C1C)C2(C)C,Potency,[1],inactive
same,Potency,[7],0.0332 µM (active)
same,Potency,[10],3.3 nM (active)
same,Potency,[8],inactive
C[C@H]([C@H](O)CCC(C)(C)O)[C@H]1CC[C@@]2(O)C3=CC(=O)[C@@H]4C[C@@H](O)[C@@H](O)C[C@]4(C)[C@@H]3CC[C@]12C,Potency,[1],inactive
same,Potency,[7],inactive
same,Potency,[10],inactive
same,Potency,[8],inactive
O=C1C=CC[C@@H]2[C@H]3CCCN4CCC[C@@H](CN12)[C@@H]34,Potency,[1],16.6 µM (active)
same,Potency,[7],inactive
same,Potency,[10],inactive
same,Potency,[8],inactive
